The results in this text go back to PubChem BioAssay (NCI).

This is part of a sample that, as a whole, favours compounds with a hit. Of some 83,000 tested, about 20% had one in any assay.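 Cell lines were cultured in 96-well plates, exposed to a single compound concentration, and assessed for percent growth 48 hours later.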 Values without a mark were called inactive. Active and inactive are the calls of the source. The calls were made as follows: active = growth percent below 10; inactive = the rest.

For the first assay, the system named is A549/ATCC NSCLC. Nature of the assay: NCI-60 one-dose screen, 48 h (100 = growth as untreated, 0 = no growth, -100 = all killed). The settings on record: 10 µM unless noted.
Consider `COc1ccc(/C=C/C(=O)N2CCC(O)CC2)cc1OC1CCCC1`, for which the growth was 91.4%.
On the same count and under the same terms, the result for `CCCCOC(=O)C1OC(Oc2ccc3c(C)cc(=O)oc3c2)[C@@H](OC(C)=O)C(OC(C)=O)C1OC(C)=O` (stereo partly specified) reads 96.3%.
Same read-out and setting: the result for `CC(=O)OC[C@H](O)[C@@]1(O)CC[C@H]2[C@@H]3CCC4=CC(=O)CC[C@]4(C)[C@H]3[C@@H](O)C[C@@]21C` reads 83.1%; that for `CCOC(=O)c1[nH]c2cc(Cl)ccc2c1[C@@H](C(=O)NC(C)(C)C)N(CC)C(=O)CCCCC#Cc1cccc2c1CN(C1CCC(=O)NC1=O)C2=O` (stereo partly specified), 20.7%.
The same measure, in the same setting: the result for `O=c1oc2ccccc2cc1-c1csc(N=Nc2c(O)[nH]c3ccc(Cl)cc23)n1` reads 89.6%; that for `CCN1CCN(c2nc3ccccc3c3c(=O)c4cc(F)ccc4sc23)CC1`, 58.4%; that for `COc1cc2oc(-c3ccc(O)cc3)cc(=O)c2c(O)c1I`, 96.7%.
`COc1ccc(NS(=O)(=O)c2ccc(-c3cnc(C4CC4)o3)cc2)cc1`: the growth was 54.7%.
On to `O=C(N/N=C(\CS(=O)(=O)c1ccccc1)c1cc2cc(Br)ccc2oc1=O)c1ccccc1`, for which the growth is 95.3%.
Take `C[C@]1(CO)C[C@@H](O)C[C@]2(C)[C@@H]1CC[C@@]13C[C@@H]4[C@@H](C[C@H]12)[C@]4(C)C3`: the growth is 102%.
Consider `O=C(NC1CC1)c1cc2n(n1)CC(c1ccccc1)N2` (stereo unspecified), for which the growth is 99.6%.
With `Cc1cccc2c(=O)c3c(sc12)c(NCCNCCO)nc1ccccc13`, the growth was 37.7%.
Same read-out and setting: the result for `COC(=O)[C@@]12CC[C@@H](C)[C@]3(C[C@@H](c4ccoc4)OC3=O)[C@H]1CC[C@@H]1O[C@@]12C` reads 103%; that for `O=C1c2c(c3c4cc(Br)ccc4[nH]c3c3ccc4ccccc4c23)C(=O)N1O`, 95.6%.
Same read-out and setting: the result for `NS(=O)(=O)c1ccc(C(=O)N/N=C(\CS(=O)(=O)c2ccccc2)c2cc3cc(Br)ccc3o2)cc1` reads 87%; that for `O=c1oc2ccccc2cc1-c1csc(N=Nc2c(O)[nH]c3ccc(Br)cc23)n1`, 93.8%.
As for `O=C(N/N=C/c1ccc(OC(F)F)c(OC2CCCC2)c1)c1cnn2c1NC(c1ccccc1)C2` (stereo unspecified), the growth is 73.8%.
On to `COc1ccc(/C=N/NC(=O)c2cnn3c2NC(c2ccccc2)C3)cc1OC1CCCC1` (stereo unspecified), for which the growth is 84.1%.
As for `CCCCCCCC/C=C\CCCCCCCCOc1cccc(CC(=O)NCC[N+]2(C)CCOCC2)c1`, the growth is 90.6%.
The same measure, in the same setting: the result for `COC(=O)c1c2c(c(C)[n+]([O-])c1C)C(=O)C(NCc1ccc(O)cc1)=CC2=O` reads 4.46% (active).
As for `COc1c(O)c2c3c(c1OC)-c1ccccc1CC3N(S(=O)(=O)c1ccc(C)cc1)CC2` (stereo unspecified), the growth is 44.1%.
`COc1cc(/C=N/NC(=O)c2cnn3c2NC(c2ccccc2)C3)ccc1OC1CCCC1` (stereo unspecified): the growth was 40.6%.
Same read-out and setting: the result for `CCOC(=O)c1cnn(CC(O)c2ccc(F)cc2)c1NC(=O)Nc1ccccc1F` (stereo unspecified) reads 103%; that for `CCCN1CCN(c2ccc3nc(-c4ccc5nc(-c6ccc(C(F)(F)F)cc6)[nH]c5c4)[nH]c3c2)CC1`, -65.1% (active).
For the molecule `CCCCCCCC/C=C\CCCCCCCCOc1cccc(CC(=O)NCC[N+](C)(C)C)c1`, the growth is 90.9%.
With `NC(=S)N/N=C1\c2ccccc2-c2c(F)c(F)c(F)c(F)c21`, the growth was 87.5%.
Still for that read-out and setting: the result for `COc1cc(/C=C/C(=O)CC(=O)/C=C/c2cc(Br)c(OC)c(OC)c2)cc(Br)c1OC` reads 96.1%; that for `COc1cccc2c(=O)c3c(sc12)c(NCCN(C)C)nc1ccccc13`, 7.73% (active).
Regarding `Cc1cccc2c(=O)c3c(sc12)c(NCCCN)nc1ccccc13`, the growth is 14.5%.
On to `O=C(c1ccc2ncc(-c3nc(NC4CC4)ncc3F)n2c1)N1CCOCC1`, for which the growth was 13.9%.
Same read-out and setting: the result for `O=S(=O)(Nc1ccccc1Cl)c1ccc(-c2cnc(C3CC3)o2)cc1` reads 31.4%; that for `O=c1oc2ccccc2cc1-c1csc(N/N=C/c2cc3ccccc3nc2Cl)n1`, 92.8%.
The same measure, in the same setting: the result for `CCCCCCCC/C=C\CCCCCCCCOc1cccc(CC(=O)NCC[N+]2(C)CCCC2)c1` reads 95%; that for `CCC(C)Oc1cc(/C=N/NC(=O)c2cnn3c2NC(c2ccccc2)C3)ccc1OC` (stereo unspecified), 43.6%.
On the same count and under the same terms, the result for `Cl.Fc1c[c-]c(-c2ccccn2)c(F)c1.[Pt].c1ccc([PH+](CC[PH+](c2ccccc2)c2ccccc2)c2ccccc2)cc1` reads -52.9% (active).
Consider `CCN(CC)c1ccc2c(c1)OS(=O)(=O)N=C2`, for which the growth is 106%.
On the same count and under the same terms, the result for `NC(=O)c1cccc(-n2ccc3cc(NC(=O)Nc4ccc(Cl)c(Cl)c4)ccc32)n1` reads 74.4%; that for `COc1ccc(C2=NOC(CC(=O)N(CCO)CCO)C2)cc1OC1CCCC1` (stereo unspecified), 95.5%.

A further assay relates to 786-0 renal. Described as above. The settings on record: 10 µM unless noted.
As to `COc1ccc(/C=C/C(=O)N2CCC(O)CC2)cc1OC1CCCC1`, the growth was 104%.
On the same count and under the same terms, the result for `CCCCOC(=O)C1OC(Oc2ccc3c(C)cc(=O)oc3c2)[C@@H](OC(C)=O)C(OC(C)=O)C1OC(C)=O` (stereo partly specified) reads 98.5%; that for `CC(=O)OC[C@H](O)[C@@]1(O)CC[C@H]2[C@@H]3CCC4=CC(=O)CC[C@]4(C)[C@H]3[C@@H](O)C[C@@]21C`, 104%; that for `CCOC(=O)c1[nH]c2cc(Cl)ccc2c1[C@@H](C(=O)NC(C)(C)C)N(CC)C(=O)CCCCC#Cc1cccc2c1CN(C1CCC(=O)NC1=O)C2=O` (stereo partly specified), 13.5%.
Same read-out and setting: the result for `O=c1oc2ccccc2cc1-c1csc(N=Nc2c(O)[nH]c3ccc(Cl)cc23)n1` reads 105%; that for `CCN1CCN(c2nc3ccccc3c3c(=O)c4cc(F)ccc4sc23)CC1`, 60.6%; that for `COc1cc2oc(-c3ccc(O)cc3)cc(=O)c2c(O)c1I`, 100%.
On to `COc1ccc(NS(=O)(=O)c2ccc(-c3cnc(C4CC4)o3)cc2)cc1`, for which the growth is 81.3%.
Take `O=C(N/N=C(\CS(=O)(=O)c1ccccc1)c1cc2cc(Br)ccc2oc1=O)c1ccccc1`: the growth was 106%.
As to `C[C@]1(CO)C[C@@H](O)C[C@]2(C)[C@@H]1CC[C@@]13C[C@@H]4[C@@H](C[C@H]12)[C@]4(C)C3`, the growth is 104%.
With `O=C(NC1CC1)c1cc2n(n1)CC(c1ccccc1)N2` (stereo unspecified), the growth is 101%.
On to `Cc1cccc2c(=O)c3c(sc12)c(NCCNCCO)nc1ccccc13`, for which the growth is 52.9%.
Still for that read-out and setting: the result for `COC(=O)[C@@]12CC[C@@H](C)[C@]3(C[C@@H](c4ccoc4)OC3=O)[C@H]1CC[C@@H]1O[C@@]12C` reads 99.3%; that for `O=C1c2c(c3c4cc(Br)ccc4[nH]c3c3ccc4ccccc4c23)C(=O)N1O`, 106%.
On to `NS(=O)(=O)c1ccc(C(=O)N/N=C(\CS(=O)(=O)c2ccccc2)c2cc3cc(Br)ccc3o2)cc1`, for which the growth is 101%.
On the same count and under the same terms, the result for `O=c1oc2ccccc2cc1-c1csc(N=Nc2c(O)[nH]c3ccc(Br)cc23)n1` reads 103%; that for `O=C(N/N=C/c1ccc(OC(F)F)c(OC2CCCC2)c1)c1cnn2c1NC(c1ccccc1)C2` (stereo unspecified), 89.2%.
As for `COc1ccc(/C=N/NC(=O)c2cnn3c2NC(c2ccccc2)C3)cc1OC1CCCC1` (stereo unspecified), the growth was 98.4%.
In the case of `CCCCCCCC/C=C\CCCCCCCCOc1cccc(CC(=O)NCC[N+]2(C)CCOCC2)c1`, the growth is 94.9%.
For the molecule `COC(=O)c1c2c(c(C)[n+]([O-])c1C)C(=O)C(NCc1ccc(O)cc1)=CC2=O`, the growth is 7.96% (active).
With `COc1c(O)c2c3c(c1OC)-c1ccccc1CC3N(S(=O)(=O)c1ccc(C)cc1)CC2` (stereo unspecified), the growth is 75.8%.
As for `COc1cc(/C=N/NC(=O)c2cnn3c2NC(c2ccccc2)C3)ccc1OC1CCCC1` (stereo unspecified), the growth was 9.01% (active).
The same measure, in the same setting: the result for `CCOC(=O)c1cnn(CC(O)c2ccc(F)cc2)c1NC(=O)Nc1ccccc1F` (stereo unspecified) reads 90.3%.
On the same count and under the same terms, the result for `CCCN1CCN(c2ccc3nc(-c4ccc5nc(-c6ccc(C(F)(F)F)cc6)[nH]c5c4)[nH]c3c2)CC1` reads -90.2% (active); that for `CCCCCCCC/C=C\CCCCCCCCOc1cccc(CC(=O)NCC[N+](C)(C)C)c1`, 80.8%.
Same read-out and setting: the result for `NC(=S)N/N=C1\c2ccccc2-c2c(F)c(F)c(F)c(F)c21` reads 88.8%; that for `COc1cc(/C=C/C(=O)CC(=O)/C=C/c2cc(Br)c(OC)c(OC)c2)cc(Br)c1OC`, 94.3%.
For the molecule `COc1cccc2c(=O)c3c(sc12)c(NCCN(C)C)nc1ccccc13`, the growth is 28.7%.
On to `Cc1cccc2c(=O)c3c(sc12)c(NCCCN)nc1ccccc13`, for which the growth was 52.9%.
In the case of `O=C(c1ccc2ncc(-c3nc(NC4CC4)ncc3F)n2c1)N1CCOCC1`, the growth was 9.09% (active).
Turning to `O=S(=O)(Nc1ccccc1Cl)c1ccc(-c2cnc(C3CC3)o2)cc1`, the growth was 51.1%.
The same measure, in the same setting: the result for `O=c1oc2ccccc2cc1-c1csc(N/N=C/c2cc3ccccc3nc2Cl)n1` reads 107%.
The same measure, in the same setting: the result for `CCCCCCCC/C=C\CCCCCCCCOc1cccc(CC(=O)NCC[N+]2(C)CCCC2)c1` reads 93.9%; that for `CCC(C)Oc1cc(/C=N/NC(=O)c2cnn3c2NC(c2ccccc2)C3)ccc1OC` (stereo unspecified), 47.6%.
For the molecule `Cl.Fc1c[c-]c(-c2ccccn2)c(F)c1.[Pt].c1ccc([PH+](CC[PH+](c2ccccc2)c2ccccc2)c2ccccc2)cc1`, the growth was -79.4% (active).
For the molecule `CCN(CC)c1ccc2c(c1)OS(=O)(=O)N=C2`, the growth is 93%.
On the same count and under the same terms, the result for `NC(=O)c1cccc(-n2ccc3cc(NC(=O)Nc4ccc(Cl)c(Cl)c4)ccc32)n1` reads 66.4%.
As to `COc1ccc(C2=NOC(CC(=O)N(CCO)CCO)C2)cc1OC1CCCC1` (stereo unspecified), the growth is 92.7%.
